The text below walks through data of PubChem BioAssay (Tox21).

Assay [1] addresses Luciferin 4-monooxygenase (Photinus pyralis) (UniProt P08659). The assay can be described thus: qHTS assay to identify small molecule inhibitors of firefly luciferase (AID 1224835). Also: nearly all actives have a fitted effect of over 25% in size. Also: potency is read from the fitted curve at half-maximal effect. A digest of the protocol:
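Inhibition of purified Photinus luciferase is measured by luminescence. Substrate levels (D-luciferin, ATP) sit at their KM values. Each compound is tested in a concentration series.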

A short description of assay [2]: qHTS assay to identify small molecule agonists of the constitutive androstane receptor (CAR) signaling pathway - cell viability counter screen (AID 1224836). Also: series mostly up to about 92 µM; nearly all actives have a fitted effect of over 45% in size. Put shortly:
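Fluorescence from CellTiter-Fluor indicates live cells after 23 h exposure. The human hepatoma line expresses hCAR and a CYP2B6-2.2kb reporter. Incubation medium contains 0.75 uM PK11195 (final).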
In general terms: In qHTS, concentration-response curves come from the screen itself.

A short description of assay [3]: qHTS assay to identify small molecule antagonists of the constitutive androstane receptor (CAR) signaling pathway - cell viability counter screen (AID 1224837). Also: series mostly up to about 92 µM; nearly all actives have a fitted effect of over 45% in size. Put shortly: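 Cytotoxicity counter-screen: CellTiter-Fluor fluorescence after 23 h compound exposure (15-point qHTS) in double-stable HepG2-CYP2B6-hCAR cells, with 50 nM CITCO added.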
Assay [4] is described as follows: qHTS assay to identify small molecule antagonists of the estrogen related receptor signaling pathway with the pleiotropic PPARgamma coactivator (PGC) from Tox21 10K library - cell viability counter screen (AID 1224840; active = well fitted cell-killing curve with a large enough effect in the repeat runs, not every such curve was filed as active; also: nearly all actives have a fitted effect of over 40% in size). Put shortly: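 Counter-screen for cytotoxicity: after 17.5 h compound exposure at 37 C, CellTiter-Fluor reagent added to PGC/ERR cells for 30 min and fluorescence read. Cells were seeded at 2,000 per well 6 h before dosing.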

The target in assay [5] is Thyrotropin receptor (Homo sapiens) (UniProt P16473). The assay is described as follows: qHTS assay to identify small molecule agonists of the thyroid stimulating hormone receptor (TSHR) signaling pathway (AID 1224843; calls by dose curve; also: nearly all actives have a fitted effect of over 45% in size). Put shortly: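 Agonist activity read as cAMP rise via d2/cryptate HTRF competition, 1 h room-temperature detection, in HEK293 cells expressing TSHR. Fifteen-point titrations, each run in triplicate, with a 30 min room-temperature incubation beforehand.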

Assay [6] can be described thus: qHTS assay to identify small molecule agonists of H2AX (AID 1224845; active = well fitted activation curve with a large enough effect in the signal ratio in the repeat runs, not every such curve was filed as active; the % refers to the signal ratio). A digest of the protocol: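 Phospho-H2AX Ser139 measured by HTRF (ex 320 nm; em 665 and 620 nm) after 24 hr antibody incubation. Compounds, 15 concentrations, 0.76% DMSO, were applied to CHO-K1 cells for 3hr at 37C before lysis.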
Assay [7] is described as follows: qHTS assay to identify small molecule agonists of the hypoxia (HIF-1) signaling pathway (AID 1224846; active = well fitted activation curve with a large enough effect in the signal ratio in the repeat runs, not every such curve was filed as active; the % refers to the signal ratio). A digest of the protocol:
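Compounds added to ME-180 cells carrying hypoxia-response-element beta-lactamase reporter (0.5% dialyzed FBS, 5 h preplating), 17 h at 37C; agonist activity detected by CCF4-AM B/G FRET read-out.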

A short description of assay [8]: qHTS assay to identify small molecule agonists of H2AX - cell viability counter screen (AID 1224847; calls by dose curve; also: top concentration of the series differs between compounds; nearly all actives have a fitted effect of over 30% in size). A digest of the protocol: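 Viability of CHO-K1 (wild type) cells after 3 hr compound exposure was measured by CellTiter-Glo luminescence.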
Assay [9] in a line: qHTS RealTime-Glo MT Cell Viability Assay in HepG2 cells - 24 hour (AID 1224867). Also: nearly all actives have a fitted effect of over 50% in size. A digest of the protocol: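 qHTS, HepG2, 600 cells/well, RealTime-Glo (NanoLuc + prosubstrate) added with cells; 5 h preincubation; DMSO compound addition; 37 C; luminescence at 0/8/16/24/32/40 h.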
Assay [10] can be described thus: qHTS RealTime-Glo MT Cell Viability Assay in HEK293 cells - 32 hour (AID 1224868). Also: nearly all actives have a fitted effect of over 50% in size. Also: potency is read from the fitted curve at half-maximal effect. Put shortly: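 Assay medium contained NanoLuc luciferase plus cell-permeant prosubstrate, added with HEK293 cells at 600 cells/well. After 5 h at 37 C/5% CO2 compounds were added; plates stayed at 37 C for 40 h with serial luminescence reads.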
Assay [11] can be described thus: A CellTox Green Cytotoxicity Assay to monitor cytotoxicity in HEK293 cells - 0 hour (AID 1224869). Also: nearly all actives have a fitted effect of over 50% in size. A digest of the protocol: (§1)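 Fluorescence from a DNA-binding dye excluded by viable cells was measured repeatedly in the same HEK293 wells (600 cells/well) during continuous compound exposure at 37 C. Each assay gives one read point: 0, 8, 16, 24, 32 or 40 h.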
A short description of assay [12]: qHTS RealTime-Glo MT Cell Viability Assay in HepG2 cells - 40 hour (AID 1224870). Also: nearly all actives have a fitted effect of over 50% in size. A digest of the protocol: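 Real-time viability: cells seeded at 600 per well together with NanoLuc and cell-permeant prosubstrate, compounds added after 5 h incubation. Luminescence tracked at 0, 8, 16, 24, 32 and 40 h of exposure.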
The nature of assay [13]: A CellTox Green Cytotoxicity Assay to monitor cytotoxicity in HEK293 cells - 40 hour (AID 1224871). Also: nearly all actives have a fitted effect of over 45% in size. Also: potency is read from the fitted curve at half-maximal effect. Put shortly: as §1
Assay [14] can be described thus: qHTS assay to identify small molecule antagonists of the estrogen related receptor signaling pathway with the pleiotropic PPARgamma coactivator (PGC) from Tox21 10K library (AID 1224841; call rule not given here). A digest of the protocol: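 Luminescence (One-Glo, 30 min at room temperature) after 18 h compound treatment at 37 C of PGC/ERR reporter cells plated at 2,000 cells/well and settled 6 h beforehand.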

Assay [15] in a line: qHTS assay to identify small molecule agonists of the estrogen related receptor signaling pathway with the pleiotropic PPARgamma coactivator (PGC) from Tox21 10K library (AID 1224842). Also: nearly all actives have a fitted effect of over 15% in size. Put shortly:
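Luminescence from One-Glo (30 min, room temperature) measured after PGC/ERR cells had 18 h at 37 C with pinned compound (23 nL in DMSO). Cells had been seeded at 2,000 per well and pre-incubated 6 h.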

A short description of assay [16]: qHTS assay to identify small molecule agonists of the hypoxia (HIF-1) signaling pathway - cell viability counter screen (AID 1224844; calls by dose curve; also: nearly all actives have a fitted effect of over 50% in size). A digest of the protocol: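 Cytotoxicity measured by CellTiter-Glo ATP luminescence in the wells also read for beta-lactamase signal. Cells were HRE-bla ME-180 (2,000/well, 0.5% dialyzed FBS), exposed to compounds for 17 h at 37C.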

The nature of assay [17]: qHTS assay to identify small molecule antagonists of the estrogen related receptor (ERR) signaling pathway from Tox21 library (AID 1224848). Put shortly:
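Luciferase luminescence (ONE-Glo, 30 min room temperature) was the read-out. Cells of the NTP-supplied ERR line, 2,000 per well, were given 6 h at 37 C before compound addition in DMSO and 18 h exposure at 37 C.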

Assay [18] is described as follows: qHTS assay to identify small molecule agonists of the estrogen related receptor (ERR) signaling pathway from Tox21 library (AID 1224849; calls by dose curve; also: nearly all actives have a fitted effect of over 15% in size). A digest of the protocol:
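Luminescent agonist read-out (One-Glo, 30-minute room-temperature incubation) following 18-hour compound treatment at 37 C of the ERR cell line, which had been plated 6 hours before dosing.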

Unmarked numbers belong to inactive results. Records with an inconclusive call do not appear. Calls of active or inactive are those of the source. Unless noted, calls follow the shape of the dose curve; as a rule, active = well fitted curve in the direction sought with a large enough effect in the repeat runs; inconclusive = weak or mixed curves; inactive = no such curve, though single readings can be large; an effect the other way counts as inactive or inconclusive.

Sequence of Thyrotropin receptor (Homo sapiens) (P16473 whole entry, looked up): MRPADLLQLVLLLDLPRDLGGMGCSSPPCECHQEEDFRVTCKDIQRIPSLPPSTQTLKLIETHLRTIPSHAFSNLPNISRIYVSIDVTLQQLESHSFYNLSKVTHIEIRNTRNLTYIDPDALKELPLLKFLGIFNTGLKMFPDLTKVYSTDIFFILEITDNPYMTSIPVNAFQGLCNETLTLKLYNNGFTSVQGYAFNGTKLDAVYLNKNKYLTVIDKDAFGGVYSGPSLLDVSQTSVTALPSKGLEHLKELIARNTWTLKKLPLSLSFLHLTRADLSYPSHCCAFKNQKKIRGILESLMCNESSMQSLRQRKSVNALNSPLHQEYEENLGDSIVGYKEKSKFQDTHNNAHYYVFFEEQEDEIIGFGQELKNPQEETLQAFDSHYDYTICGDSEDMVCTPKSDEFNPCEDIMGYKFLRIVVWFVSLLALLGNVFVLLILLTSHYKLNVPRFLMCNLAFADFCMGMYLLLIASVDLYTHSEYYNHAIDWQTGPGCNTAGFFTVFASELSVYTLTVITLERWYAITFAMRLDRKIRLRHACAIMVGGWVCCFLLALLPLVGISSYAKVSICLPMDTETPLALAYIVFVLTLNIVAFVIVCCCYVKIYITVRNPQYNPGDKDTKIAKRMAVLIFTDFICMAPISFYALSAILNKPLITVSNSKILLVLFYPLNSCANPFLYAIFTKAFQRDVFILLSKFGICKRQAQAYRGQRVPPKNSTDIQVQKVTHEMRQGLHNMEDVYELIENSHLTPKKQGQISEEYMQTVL
Sequence of Luciferin 4-monooxygenase (Photinus pyralis) (P08659 whole entry, looked up): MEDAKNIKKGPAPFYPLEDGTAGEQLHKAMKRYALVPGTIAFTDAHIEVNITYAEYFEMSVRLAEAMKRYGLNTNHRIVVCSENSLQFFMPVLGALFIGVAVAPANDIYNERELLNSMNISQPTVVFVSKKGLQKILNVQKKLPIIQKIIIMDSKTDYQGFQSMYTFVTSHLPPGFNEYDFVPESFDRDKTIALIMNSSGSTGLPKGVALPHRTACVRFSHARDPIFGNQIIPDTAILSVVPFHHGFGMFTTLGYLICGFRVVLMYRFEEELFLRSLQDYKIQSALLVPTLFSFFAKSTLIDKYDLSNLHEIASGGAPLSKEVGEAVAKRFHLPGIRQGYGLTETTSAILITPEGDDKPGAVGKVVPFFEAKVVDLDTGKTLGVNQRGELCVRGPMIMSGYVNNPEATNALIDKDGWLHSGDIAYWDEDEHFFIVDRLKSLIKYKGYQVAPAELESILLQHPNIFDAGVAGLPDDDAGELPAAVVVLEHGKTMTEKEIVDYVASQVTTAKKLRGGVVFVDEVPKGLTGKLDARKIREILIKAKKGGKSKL

On to `Cc1coc2ccccc2c1=O`, for which the Potency entry in assay [1], in assay [5], in [6], in assay [10], in assay [12] and in [13] was “inactive” throughout. Moreover, the compound was called inactive in assay [2], in assay [3], in [4], in assay [7], in assay [8] and in assay [9]. In assay [11], the compound was called inactive.

In the case of `COc1cc2c(cc1OC)-c1cc3ccc(OC)c(OC)c3c[n+]1CC2`, the Potency result in assay [1], in [15], in assay [16], in [12] and in [13] was “inactive” in each case. Also, the outcome in assay [2], in assay [3], in [18] and in [9] was inactive. The Potency is 34.7 µM (active) in assay [14], 24.6 µM (active) in [17] and 49.4 µM (active) in assay [10].

`c1ccc(Cc2ccccc2)cc1`: the Potency result in assay [1], in [16], in [6], in [10] and in [12] was “inactive” each time. The compound was called inactive in assay [2], in assay [3], in assay [4], in assay [7], in [8] and in assay [9]. Moreover, the compound was called inactive in assay [11]. Further, the Potency in assay [13] is 34.7 µM (active).

In the case of `CCOC(=O)C1=NOC(c2ccccc2)(c2ccccc2)C1`, in [1], the Potency was 71 µM (active). Further, the result in [2], in [3], in [4], in assay [7], in [8] and in assay [9] was inactive. The result in [11] was inactive. In addition, the Potency entry in [16], in assay [6], in [10] and in assay [12] was “inactive” throughout.

With `CC(C)CCCO`, the Potency entry in assay [1], in [5], in assay [16], in [6], in assay [10] and in assay [12] was “inactive” each time. In [13], the Potency entry was “inactive”. Further, the result in assay [2], in assay [3], in assay [4], in [7], in assay [8] and in assay [9] was inactive. In addition, the call in [11] was inactive.

`Cc1ccccc1N=C(N)N=C(N)N`: the Potency entry in assay [1], in assay [5], in [16], in assay [10] and in assay [12] was “inactive” each time. In addition, the result in [2], in [3], in [4], in assay [7], in assay [9] and in [11] was inactive.

For the compound `CC1=CC(=O)[C@H]2C[C@@H]1C2(C)C`, the Potency entry in assay [1], in [6], in [10], in [12] and in [13] was “inactive” throughout. The result in assay [2], in assay [3], in assay [4], in assay [7], in [8] and in assay [9] was inactive. Further, the outcome in assay [11] was inactive.

On to `CC(CO)(CO)[N+](=O)[O-]`, for which the Potency result in [1], in assay [5], in assay [16], in [10], in [12] and in assay [13] was “inactive” each time. Besides, the compound was classed as inactive in [2], in assay [3], in assay [4], in [7], in assay [8] and in assay [9]. Besides, the call in [11] was inactive.

For the compound `O=C(O)CNC(=O)c1ccc(CO)o1`, the Potency entry in assay [1], in assay [16], in [6], in assay [10], in assay [12] and in [13] was “inactive” in each case. Moreover, the outcome in assay [2], in assay [3], in [4], in [7], in [8] and in [9] was inactive. In addition, the outcome in assay [11] was inactive.
